Reference: the supplement of paper PMC11219838

What follows are molecules tested on Caenorhabditis elegans L1 (N2) (assay: survival and reproduction score of C. elegans L1 (0: 0-10 living worms, 1: 11-20, 2: 21-50, 3: >50, 4: overgrown) (score 0-4); higher = more worms, less nematicidal, active = 1 or less; extreme values may be limits of the assay). Conditions: 60 µM; 6 days; temperature: 20 °C.
In short: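 Each 96-well well received about 20 synchronized N2 L1 worms of C. elegans, E. coli HB101 and liquid NGM, plus compound pinned to 60 µM final (0.6% v/v DMSO). Sealed plates were incubated with shaking at 200 rpm, 20 °C, for 6 days. Survival and reproduction were rated under a dissection microscope as an ordinal score of living worms per well, averaged across biological replicates. The scale spanned 0 (0–10 worms) to 4 (overgrown, starved), and there were two replicates.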
`CCNC(=O)c1ccccc1-c1nc(-c2ccc(F)cc2)no1` was tested, and the “survival and reproduction score” value was 2 (inactive). In the case of `Cc1cc(OC(C)c2nc(-c3cccnc3)no2)ccc1Cl` (stereo not drawn), the “survival and reproduction score” value is reported as 4 (inactive). In the case of `COc1cccc(-c2noc(-c3ccc(C)cc3Cl)n2)c1`, the “survival and reproduction score” value is reported as 4 (inactive). For `COc1ccccc1-c1noc(-c2ccc(C(C)(C)C)cc2)n1`, the “survival and reproduction score” value was 4 (inactive). `Clc1ccc(-c2noc(-c3ccc4c(c3)OCCO4)n2)cc1` was tested, and the “survival and reproduction score” value was 4 (inactive). For `Cc1ccc(-c2noc(-c3ccc(-n4nncc4C)cc3)n2)cc1`, the “survival and reproduction score” value was 4 (inactive). For `CCOc1ccccc1-c1nnc(SCc2ccccc2)o1`, the “survival and reproduction score” value was 4 (inactive). For `COc1nc(-c2ccccc2)ccc1-c1noc(-c2ccccc2Cl)n1`, the “survival and reproduction score” value was 4 (inactive). For `Clc1ccc(CSc2nnc(-c3ccccc3)o2)c(Cl)c1`, the “survival and reproduction score” value was 4 (inactive). For `O=C(CSc1nnc(-c2cccc(Cl)c2)o1)NC1CCCCC1`, the “survival and reproduction score” value was 4 (inactive). In the case of `COc1ccc(Cl)cc1-c1nc(-c2ccc3c(c2)OCO3)no1`, the “survival and reproduction score” value is reported as 4 (inactive). `c1ccc2cc(-c3nc(-c4ccncc4)no3)ccc2c1` was tested, and the “survival and reproduction score” value was 0 (active). In the case of `COC(=O)c1ccc(CSc2nnc(-c3ccc(OC)cc3)o2)cc1`, the “survival and reproduction score” value is reported as 4 (inactive). `Fc1ccc(-c2noc(COc3ccccc3)n2)cc1` was tested, and the “survival and reproduction score” value was 3.5 (inactive). With `O=C(Nc1ccc(-c2noc(-c3ccccn3)n2)cc1)c1cccc(Cl)c1` the “survival and reproduction score” value was 4 (inactive). With `C#CCOc1ccc(-c2nc(-c3ccccc3)no2)cc1` the “survival and reproduction score” value was 0 (active). In the case of `Cc1ccccc1-c1noc(COc2ccccc2)n1`, the “survival and reproduction score” value is reported as 4 (inactive). `Brc1ccccc1-c1nc(-c2ccccn2)no1` was tested, and the “survival and reproduction score” value was 2 (inactive). `COc1ccc(-c2noc(-c3cccc(Cl)c3)n2)cc1` was tested, and the “survival and reproduction score” value was 4 (inactive). For `Brc1ccc(-c2noc(-c3cccs3)n2)o1`, the “survival and reproduction score” value was 0 (active). `Cc1ccc(-c2nnc(SCc3ccccc3C)o2)cc1` was tested, and the “survival and reproduction score” value was 4 (inactive). For `Cc1cccc(OCc2nc(-c3ccc(Br)cc3)no2)c1`, the “survival and reproduction score” value was 4 (inactive). In the case of `Cc1cc(OCc2nc(-c3ccccn3)no2)ccc1Br`, the “survival and reproduction score” value is reported as 4 (inactive). For `Brc1cccc(-c2nc(-c3ccccc3)no2)c1`, the “survival and reproduction score” value was 0 (active). For `Cc1cccc(OCc2nc(-c3ccncc3)no2)c1C`, the “survival and reproduction score” value was 4 (inactive). For `COc1cccc(OCc2nc(-c3cccc(C)c3)no2)c1`, the “survival and reproduction score” value was 4 (inactive). `Clc1ccccc1-c1noc(-c2ccncc2)n1` was tested, and the “survival and reproduction score” value was 4 (inactive). In the case of `CCCCC(=O)Nc1ccccc1-c1nc(-c2ccncc2)no1`, the “survival and reproduction score” value is reported as 4 (inactive). With `Cc1cc(OCc2nc(-c3ccncc3)no2)cc(C)c1Cl` the “survival and reproduction score” value was 4 (inactive). For `CCOc1cc(C#N)ccc1OCc1nc(-c2cccs2)no1`, the “survival and reproduction score” value was 4 (inactive). `CC(C)(C)c1ccc(OCc2nc(-c3ccncc3)no2)c(Br)c1` was tested, and the “survival and reproduction score” value was 4 (inactive). For `COc1ccc(-c2nnc(SCC(=O)c3ccccc3)o2)cc1`, the “survival and reproduction score” value was 4 (inactive). `CCOc1cc(-c2nc(-c3ccc(C)nc3OCC)no2)cc(OCC)c1OCC` was tested, and the “survival and reproduction score” value was 4 (inactive). `O=C(CSc1nnc(-c2ccccc2)o1)Nc1ccccc1F` was tested, and the “survival and reproduction score” value was 4 (inactive). With `CC(C)Oc1ccc(-c2nc(-c3ccccc3)no2)cc1` the “survival and reproduction score” value was 0 (active). For `Cc1cccc(-c2noc(-c3ccccc3Cl)n2)c1`, the “survival and reproduction score” value was 4 (inactive). `Fc1ccc(-c2nc(-c3ccc(Cl)cc3)no2)cc1` was tested, and the “survival and reproduction score” value was 4 (inactive). For `Brc1ccccc1-c1nc(-c2ccncc2)no1`, the “survival and reproduction score” value was 0 (active).
